In PubChem BioAssay (NCATS):
Inconclusive results are not listed. Calls of active or inactive are those of the source. The call rests on the fitted dose curve; in most records, active means well fitted inhibition curve with a large enough effect; inconclusive means small, poorly fitted or top-dose-only effect, or effect the other way; inactive means flat fitted curve, though single readings scatter.

Experiment: qHTS for Inhibitors of Plasmodium falciparum (GB4) proliferation (AID 504315); further: nearly all actives have a fitted effect of over 50% in size;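 on activity change, negative = inhibition: 0% = DMSO vehicle and -100% = 0.29 µM artemisinin control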
Conditions: P. falciparum GB4 in erythrocytes, SYBR Green DNA, 72 h; series mostly up to 6.7 µM; activity change, negative = inhibition: at the top concentration
Method in brief: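 Parasite growth measured as SYBR Green DNA fluorescence (ex 485, em 535 nm) after overnight lysis following 72 h culture at 37 °C, 0.3% parasitemia, 2.5% hematocrit. Values normalized against DMSO and 0.29 uM artemisinin controls, with plate-stack correction.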
Potency means the concentration at half of the fitted maximal effect.

Row | SMILES | activity change, negative = inhibition | Potency
1 | CC(CCN1CCCc2nc(C)c(C)cc21)=NO[C@H](C)c1cn([C@@H]2COC[C@@H]2O)nn1 | -8% (inactive) | 
2 | CCN1C(=O)N[C@@H](CCc2ccccc2)C(C(=O)OC)=C1C | 4.69% (inactive) | 
3 | COC(=O)N1C2=C(c3ccccc3[C@@H]1CC(=O)Nc1ccc3cc4ccccc4cc3c1)[C@@H]1C(=O)N(c3ccccc3)C(=O)[C@@H]1[C@H](C)C2 |  | 1510 nM (active)
4 | CC1(OC(=O)CCc2ccccc2)C(=O)C=C2C=C(c3ccc(C#N)cc3)N(CCN3CCOCC3)C=C2C1=O (stereo not given) | 7.36% (inactive) | 
5 | CCN1C(=O)N[C@@H](c2ccc(Br)cc2)C(C(C)=O)=C1C | 4.17% (inactive) | 
6 | CCN1C(=O)N[C@@H](c2ccco2)C(C(=O)OC)=C1C | 4.46% (inactive) | 
7 | COC(=O)CCCC1=CC2=C(c3ccccc3)C(=O)C(C)(OC(=O)C3CCCC3)C(=O)C2=CN1CC1CC1 (stereo not given) | 13.6% (inactive) | 
8 | COC(=O)[C@@H]1[C@@H](C)N(Cc2ccccc2)C(=O)N[C@H]1c1ccccc1 | 8.72% (inactive) | 
9 | CCCCC1=CC2=CC(=O)C(C)(OC(=O)CC)C(=O)C2=CN1CCCOC(C)C (stereo not given) | -8.97% (inactive) | 
10 | COC(=O)[C@@H]1[C@H](CCc2ccccc2)NC(=O)N(Cc2ccccc2)[C@H]1C | -1.28% (inactive) | 
11 | CCOC(=O)CN1C(=O)N[C@@H](c2ccccc2)[C@H](C(=O)OC)[C@H]1C | 15.9% (inactive) | 
12 | CCC(=O)OC1(C)C(=O)C=C2C=C(CCCCNC(=O)OC(C)(C)C)OC=C2C1=O (stereo not given) | 7.02% (inactive) | 
13 | COC(=O)C1=C(C(=O)OC)[C@@H]2N(C)c3ccccc3[C@@]23C[C@@H](C(=O)OC)N(C(=O)CC(C)C)C3=N1 | -3.21% (inactive) | 
14 | C=C(C(C)=O)C(O)C=Cc1ccco1 (stereo not given) | 16.5% (inactive) | 
15 | COC(=O)CCC(=O)OC1(C)C(=O)C=C2C=C(C3CC3)N(Cc3ccccc3)C=C2C1=O (stereo not given) | 9.19% (inactive) | 
16 | CCN1C(=O)N[C@@H](c2cccc(C(F)(F)F)c2)C(C(C)=O)=C1C | 5.99% (inactive) | 
17 | C=CCN1C=C2C(=O)C(C)(OC(=O)C3CCCC3)C(=O)C(c3ccccc3)=C2C=C1CCCC(=O)OC (stereo not given) | 9% (inactive) | 
18 | CC(=O)Nc1ccc(S(=O)(=O)N2CCc3nc(COc4ccccc4)c4c(c3C2)CO[C@@H](C)C4)cc1 |  | inactive
19 | COC(=O)C1=C(C(=O)OC)[C@@H]2N(C)c3ccccc3[C@@]23C[C@@H](C(=O)OC)N(C(=O)COCc2ccccc2)C3=N1 | 6.25% (inactive) | 
20 | COC(=O)CCCC1=CC2=C(c3ccccc3)C(=O)C(C)(OC(=O)C3CCCC3)C(=O)C2=CN1C1CC1 (stereo not given) | 13.9% (inactive) | 

Row | SMILES | activity change, negative = inhibition | Potency
21 | COC/C=C/C1=CC2=CC(=O)C(C)(OC(=O)c3cnc4ccccc4n3)C(=O)C2=CN1Cc1ccc(OC)cc1 (stereo not given) | 9.43% (inactive) | 
22 | COC(=O)CCCC1=CC2=CC(=O)C(C)(OC(=O)c3cccs3)C(=O)C2=CN1c1cccc(C#N)c1 (stereo not given) | 9.41% (inactive) | 
23 | CCCCC1=CC2=C(c3ccco3)C(=O)C(C)(OC(=O)c3ccc(OC)cc3)C(=O)C2=CN1CCCCO (stereo not given) | 0.657% (inactive) | 
24 | COC(=O)C1=C(C)N(Cc2ccccc2)C(=O)N[C@H]1c1cccc(F)c1 | 1.56% (inactive) | 
25 | CCN1C(=O)N[C@@H](c2ccccc2)[C@H](C(C)=O)[C@H]1C | 9.23% (inactive) | 
26 | C=CCOC(=O)N[C@H](C(C(=O)OC)=C(C)NCc1ccccc1)c1cccc(F)c1 | 12.5% (inactive) | 
27 | C=CCOC(=O)N[C@@H](c1ccc(Br)cc1)C(C(C)=O)C(C)=O | 5.6% (inactive) | 
28 | CCN1C(=O)N[C@@H](c2ccccc2)C(C(=O)OC)=C1C | 9.85% (inactive) | 
29 | COc1cccc(CC(=O)N2CCc3nc(-c4ccccc4)c4c(c3C2)CO[C@@H](C)C4)c1 |  | inactive
30 | COCCN1C(=O)N[C@@H](c2cccs2)C(C(C)=O)=C1C | 3.88% (inactive) | 
31 | CC[C@@H](C)CN1C(=O)N[C@@H](CCc2ccccc2)C(C(C)=O)=C1C |  | inactive
32 | CC#CCN1c2ccccc2[C@]23C[C@@H](C(=O)OC)N(S(=O)(=O)c4ccc(Br)cc4)C2=NC(C(=O)OC)=C(C(=O)OC)[C@H]13 |  | 1690 nM (active)
33 | COC(=O)CCC(=O)OC1(C)C(=O)C2=CN(Cc3ccc4c(c3)OCO4)C(c3ccc(OC)cc3)=CC2=C(Br)C1=O (stereo not given) | 8.13% (inactive) | 
34 | CCN1C(=O)N[C@@H](c2cccc(C(F)(F)F)c2)[C@@H](C(=O)OC)[C@H]1C |  | inactive
35 | COC(=O)C1=C(C(=O)OC)[C@@H]2N(C)c3ccccc3[C@@]23C[C@@H](C(=O)OC)N(S(=O)(=O)c2ccc(Br)cc2)C3=N1 |  | 2130 nM (active)
36 | COCCN1C(=O)N[C@@H](c2cccc(C(F)(F)F)c2)[C@@H](C(=O)OC)[C@H]1C |  | inactive
37 | COC/C=C/C1=CC2=CC(=O)C(C)(OC(=O)c3cnc4ccccc4n3)C(=O)C2=CN1c1cccc(C#N)c1 (stereo not given) | -1.12% (inactive) | 
38 | CC1(C)O[C@@H](C(O)(c2cc(F)c(F)c(F)c2)c2cc(F)c(F)c(F)c2)[C@H](C(O)(c2cc(F)c(F)c(F)c2)c2cc(F)c(F)c(F)c2)O1 |  | 953 nM (active)
39 | CCCCc1nc2c(c3c1C[C@H](C)OC3)CN(C(=O)NCc1ccco1)CC2 |  | inactive
40 | C[C@H]1Cc2c(-c3ccccc3)nc3c(c2CO1)CN(C(=O)c1ccco1)CC3 | -7.19% (inactive) | 
